Measurements: the supplement of paper PMC8285479
Structures can show the parent of a compound that is named as a salt. ± gives the standard deviation of the averaged measurements. The full ranking holds about 1,900 compounds; the median of “normalised cell viability (NPI; 0 = phenylarsine oxide control, 1 = DMSO control)” is about 1, and the lowest 2% start at about 0.039. The entries come from a sample that favours the lowest values as a whole.

System: NCI-H1944
Test: normalised cell viability (NPI; 0 = phenylarsine oxide control, 1 = DMSO control) (fraction of DMSO control); NCI-H1944 is a non-small cell lung cancer line; higher = more viable cells (less compound toxicity)
Conditions: 6 days
[1] = glucocorticoid arm: hydrocortisone 2.75 uM co-treatment, compound 1 µM
[2] = glucocorticoid arm: hydrocortisone 2.75 uM co-treatment, compound 5 µM
[3] = glucocorticoid arm: hydrocortisone 2.75 uM pre-treated 2 days and continued, compound 1 µM
[4] = glucocorticoid arm: hydrocortisone 2.75 uM pre-treated 2 days and continued, compound 5 µM
[5] = glucocorticoid arm: vehicle, compound 1 µM
[6] = glucocorticoid arm: vehicle, compound 5 µM
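Note: CTB read-out in 384-well plates, triplicate wells, NPI normalised per plate against 1 µM phenylarsine oxide (0) and 0.1% DMSO (1) controls.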

Work on CN1CCN(C2Cc3ccccc3Sc3ccc(Cl)cc32)CC1 (racemic) [(±)-Octoclothepin maleate] yielded a normalised cell viability [1] of 1.01 ± 0.011, a normalised cell viability [2] of 0.9477 ± 0.0045 and a normalised cell viability [3] of 1.01 ± 0.015. The normalised cell viability [4] was 1.05 ± 0.087, the normalised cell viability [5] was 1 ± 0.0095 and the normalised cell viability [6] was 1 ± 0.011.
[N-]=[N+]=Nc1ccc(C(=O)CSC[C@H](NC(=O)CC[C@H](N)C(=O)O)C(=O)NCC(=O)O)cc1 [S-(p-Azidophenacyl)glutathione] showed a normalised cell viability [1] of 1.017 ± 0.0058, a normalised cell viability [2] of 0.814 ± 0.0099 and a normalised cell viability [3] of 0.9947 ± 0.0067. It also gave a normalised cell viability [4] of 1 ± 0.021, a normalised cell viability [5] of 0.988 ± 0.014 and a normalised cell viability [6] of 0.517 ± 0.38.
COCC[n+]1c2c(n(Cc3cnccn3)c1C)C(=O)c1ccccc1C2=O showed a normalised cell viability [1] of 0.00685 ± 0.0014, a normalised cell viability [2] of 0.00188 ± 0.0012 and a normalised cell viability [3] of 0.00552 ± 0.0012. It also gave a normalised cell viability [4] of 0.0024 ± 0.00039, a normalised cell viability [5] of 0.00736 ± 0.00083 and a normalised cell viability [6] of 0.00199 ± 0.00048.
Molecule OC[C@H]1O[C@@H](n2cnc3c(Nc4ccccc4)ncnc32)[C@H](O)[C@@H]1O [N6-Phenyladenosine] has a normalised cell viability [1] of 1 ± 0.014, a normalised cell viability [2] of 1.01 ± 0.011 and a normalised cell viability [3] of 1.02 ± 0.022. It also gave a normalised cell viability [4] of 1.013 ± 0.0058, a normalised cell viability [5] of 1.01 ± 0.01 and a normalised cell viability [6] of 1.002 ± 0.0076.
With COc1[nH]c2ccc(F)cc2c1C(=O)OCC1CCN(CCNS(C)(=O)=O)CC1.NS(=O)(=O)O the normalised cell viability [1] was 1.023 ± 0.0058, the normalised cell viability [2] was 0.955 ± 0.011 and the normalised cell viability [3] was 1.017 ± 0.0058. For the same molecule, the normalised cell viability [4] was 0.989 ± 0.021, the normalised cell viability [5] was 0.9993 ± 0.0011 and the normalised cell viability [6] was 1.007 ± 0.0058.
CN(C)Cc1ccc(S(=O)(=O)n2ccc(/C=C/C(=O)NO)c2)cc1 [Resminostat] was tested, and the normalised cell viability [1] was 0.941 ± 0.011, the normalised cell viability [2] was 0.92 ± 0.018 and the normalised cell viability [3] was 0.961 ± 0.011. For the same molecule, the normalised cell viability [4] was 1.023 ± 0.0058, the normalised cell viability [5] was 1.001 ± 0.0081 and the normalised cell viability [6] was 0.214 ± 0.026.
In the case of N[C@@H](Cc1c[nH]c2ccccc12)C(=O)O [L-Tryptophan], the normalised cell viability [1] is reported as 1.01, the normalised cell viability [2] is reported as 1.027 ± 0.0058 and the normalised cell viability [3] is reported as 1.03 ± 0.032. The normalised cell viability [4] was 1.033 ± 0.0058, the normalised cell viability [5] was 0.999 ± 0.001 and the normalised cell viability [6] was 1.003 ± 0.0058.
With O=C(/C=C/c1ccc(CN(CCO)CCc2c[nH]c3ccccc23)cc1)NO [LAQ824 (Dacinostat)] the normalised cell viability [1] was 0.00706 ± 0.0016, the normalised cell viability [2] was -0.000483 ± 0.0039 and the normalised cell viability [3] was 0.0151 ± 0.00085. It also gave a normalised cell viability [4] of 0.00158 ± 0.00078, a normalised cell viability [5] of 0.0063 ± 0.00096 and a normalised cell viability [6] of -0.000399 ± 0.00047.
Ic1ccc(N2CCN(Cc3c[nH]c4ncccc34)CC2)cc1 [L-750,667 trihydrochloride] was tested, and the normalised cell viability [1] was 0.969 ± 0.003, the normalised cell viability [2] was 0.883 ± 0.014 and the normalised cell viability [3] was 0.99 ± 0.0044. The normalised cell viability [4] was 0.999 ± 0.087, the normalised cell viability [5] was 0.988 ± 0.011 and the normalised cell viability [6] was 0.998 ± 0.019.
CC1CCN=C(N)S1 (racemic) [(±)-AMT hydrochloride] showed a normalised cell viability [1] of 0.982 ± 0.015, a normalised cell viability [2] of 0.968 ± 0.015 and a normalised cell viability [3] of 0.9923 ± 0.0067. For the same molecule, the normalised cell viability [4] was 0.975 ± 0.0071, the normalised cell viability [5] was 0.9907 ± 0.0095 and the normalised cell viability [6] was 0.9677 ± 0.0046.
OCc1ccc(-c2ccc(-c3ccc(CO)s3)o2)s1 was tested, and the normalised cell viability [1] was 0.979 ± 0.0061, the normalised cell viability [2] was 0.0751 ± 0.0071 and the normalised cell viability [3] was 1.017 ± 0.0058. It also gave a normalised cell viability [4] of 0.358 ± 0.022, a normalised cell viability [5] of 0.621 ± 0.045 and a normalised cell viability [6] of 0.0128 ± 0.0026.
For CCc1ccc(/C=C2/SC(=S)NC2=O)cc1, the normalised cell viability [1] was 1.01 ± 0.017, the normalised cell viability [2] was 1.06 ± 0.011 and the normalised cell viability [3] was 1.04. The normalised cell viability [4] was 1.04 ± 0.021, the normalised cell viability [5] was 1.007 ± 0.0058 and the normalised cell viability [6] was 1.013 ± 0.0058.
In the case of COC(=O)C(N)Cc1ccc(Cl)cc1 (racemic) [DL-p-Chlorophenylalanine methyl ester hydrochloride], the normalised cell viability [1] is reported as 1.02 ± 0.01, the normalised cell viability [2] is reported as 1.02 ± 0.015 and the normalised cell viability [3] is reported as 1.017 ± 0.0058. For the same molecule, the normalised cell viability [4] was 1.02 ± 0.014, the normalised cell viability [5] was 1.006 ± 0.0069 and the normalised cell viability [6] was 1.017 ± 0.0058.
Work on NC[C@@H]1O[C@H](C23CC4CC(CC(C4)C2)C3)Cc2c1ccc(O)c2O yielded a normalised cell viability [1] of 1.01 ± 0.012, a normalised cell viability [2] of 0.0562 ± 0.02 and a normalised cell viability [3] of 1.01 ± 0.011. It also gave a normalised cell viability [4] of 0.996 ± 0.077, a normalised cell viability [5] of 1.01 ± 0.011 and a normalised cell viability [6] of 0.0119 ± 0.0027.
CCCCCCCCCCCCCCCC(=O)OC(CC(=O)O)C[N+](C)(C)C (racemic) [Palmitoyl-DL-Carnitine chloride] showed a normalised cell viability [1] of 1.02 ± 0.011, a normalised cell viability [2] of 0.975 ± 0.014 and a normalised cell viability [3] of 1.013 ± 0.0058. The normalised cell viability [4] was 0.863 ± 0.28, the normalised cell viability [5] was 1.007 ± 0.0058 and the normalised cell viability [6] was 1.02 ± 0.02.
Work on CC(/C=C/C(=O)NO)=C\[C@@H](C)C(=O)c1ccc(N(C)C)cc1 [Trichostatin A] yielded a normalised cell viability [1] of 2.17e-05 ± 0.00056, a normalised cell viability [2] of 0.000584 ± 0.0001 and a normalised cell viability [3] of 0.00474 ± 0.0016. It also gave a normalised cell viability [4] of 0.00101 ± 0.0013, a normalised cell viability [5] of -0.000312 ± 0.00084 and a normalised cell viability [6] of 0.000187 ± 0.00072.
Cc1ccc(C(=O)c2cc(/C=C/C(=O)NO)n(C)c2)cc1 gave a normalised cell viability [1] of 1 ± 0.022, a normalised cell viability [2] of 1.02 ± 0.02 and a normalised cell viability [3] of 1 ± 0.021. For the same molecule, the normalised cell viability [4] was 1.02 ± 0.017, the normalised cell viability [5] was 0.9928 ± 0.0048 and the normalised cell viability [6] was 0.995 ± 0.022.
With CC(C=CC(=O)NO)=CC(C)C(=O)c1ccc(N(C)C)cc1 (centres undefined) [Trichostatin A (TSA)] the normalised cell viability [1] was 0.0292 ± 0.0042, the normalised cell viability [2] was -0.000733 ± 0.0048 and the normalised cell viability [3] was 0.937 ± 0.098. It also gave a normalised cell viability [4] of 0.00269 ± 0.00055, a normalised cell viability [5] of 0.00709 ± 0.0011 and a normalised cell viability [6] of 8.2e-05 ± 0.00089.
With CN1CCC[C@@H]1c1cccnc1.Cc1ccc(C(=O)O[C@H](C(=O)O)[C@@H](OC(=O)c2ccc(C)cc2)C(=O)O)cc1 [(+)-Nicotine (+)-di-p-toluoyl tartrate] the normalised cell viability [1] was 1.03 ± 0.015, the normalised cell viability [2] was 1.02 ± 0.016 and the normalised cell viability [3] was 1.03 ± 0.01. The normalised cell viability [4] was 1.03 ± 0.021, the normalised cell viability [5] was 1.027 ± 0.0058 and the normalised cell viability [6] was 1.03 ± 0.015.
Molecule CC1CN(S(=O)(=O)c2cccc3cnccc23)CCN1 (centres undefined) has a normalised cell viability [1] of 0.9777 ± 0.0078, a normalised cell viability [2] of 0.966 ± 0.025 and a normalised cell viability [3] of 0.9933 ± 0.0051. The normalised cell viability [4] was 1.01 ± 0.091, the normalised cell viability [5] was 0.9757 ± 0.0074 and the normalised cell viability [6] was 0.9753 ± 0.0076.
With Oc1cc2c(c(Cl)c1O)CCNCC2c1ccccc1 (racemic) [(±)-6-Chloro-PB hydrobromide] the normalised cell viability [1] was 1.007 ± 0.0058, the normalised cell viability [2] was 1.04 ± 0.023 and the normalised cell viability [3] was 1.03 ± 0.015. For the same molecule, the normalised cell viability [4] was 1.05 ± 0.01, the normalised cell viability [5] was 1.02 ± 0.01 and the normalised cell viability [6] was 1.02.
O=C(c1ccc2c(c1)OCCO2)N1CCCCC1 was tested, and the normalised cell viability [1] was 1.005 ± 0.0092, the normalised cell viability [2] was 1 ± 0.017 and the normalised cell viability [3] was 1.01. For the same molecule, the normalised cell viability [4] was 1 ± 0.017, the normalised cell viability [5] was 0.9913 ± 0.0096 and the normalised cell viability [6] was 0.9947 ± 0.0021.
O=C1O/C(=C/Br)CCC1c1cccc2ccccc12 (centres undefined) [Bromoenol lactone] gave a normalised cell viability [1] of 1.02, a normalised cell viability [2] of 1.02 ± 0.026 and a normalised cell viability [3] of 1.01 ± 0.01. For the same molecule, the normalised cell viability [4] was 1.02, the normalised cell viability [5] was 0.998 ± 0.013 and the normalised cell viability [6] was 1.01.
CCOC(=O)C1=CN(Cc2ccccc2)C=C(C(=O)OCC)C1c1ccccc1 gave a normalised cell viability [1] of 0.995 ± 0.018, a normalised cell viability [2] of 1.01 ± 0.026 and a normalised cell viability [3] of 1 ± 0.019. It also gave a normalised cell viability [4] of 1.01 ± 0.021, a normalised cell viability [5] of 0.993 ± 0.0059 and a normalised cell viability [6] of 1.003 ± 0.01.
Molecule O=C(O)c1cc(O)c2ccc(Cl)cc2n1 [7-Chlorokynurenic acid] has a normalised cell viability [1] of 1.002 ± 0.0069, a normalised cell viability [2] of 0.974 ± 0.0072 and a normalised cell viability [3] of 1.01 ± 0.015. For the same molecule, the normalised cell viability [4] was 0.9873 ± 0.0046, the normalised cell viability [5] was 1.01 ± 0.01 and the normalised cell viability [6] was 0.997 ± 0.0036.
N=C(N)NCCCCN [Agmatine sulfate] showed a normalised cell viability [1] of 1.017 ± 0.0058, a normalised cell viability [2] of 1 ± 0.025 and a normalised cell viability [3] of 1.003 ± 0.0058. The normalised cell viability [4] was 1 ± 0.025, the normalised cell viability [5] was 0.986 ± 0.012 and the normalised cell viability [6] was 0.997 ± 0.011.
CC(C)C[C@H](NC(=O)[C@H](Cc1ccccc1)NC(=O)c1cnccn1)B(O)O [Bortezomib (Velcade)] gave a normalised cell viability [1] of 0.352 ± 0.024, a normalised cell viability [2] of 0.0578 ± 0.0037 and a normalised cell viability [3] of 0.677 ± 0.016. It also gave a normalised cell viability [4] of 0.351 ± 0.042, a normalised cell viability [5] of 0.00826 ± 0.0011 and a normalised cell viability [6] of 0.000986 ± 0.0007.
CC(C)C[C@H](NC(=O)[C@@H](O)[C@H](N)Cc1ccccc1)C(=O)O [Bestatin hydrochloride] gave a normalised cell viability [1] of 0.996 ± 0.0046, a normalised cell viability [2] of 1.02 ± 0.011 and a normalised cell viability [3] of 0.989 ± 0.01. For the same molecule, the normalised cell viability [4] was 1.02 ± 0.033, the normalised cell viability [5] was 0.979 ± 0.012 and the normalised cell viability [6] was 0.9903 ± 0.0015.
With CC(C)C[C@H](NC(=O)[C@H](O)[C@H](N)Cc1ccccc1)C(=O)O [Epibestatin hydrochloride] the normalised cell viability [1] was 1.003 ± 0.0064, the normalised cell viability [2] was 0.9953 ± 0.004 and the normalised cell viability [3] was 0.9977 ± 0.004. For the same molecule, the normalised cell viability [4] was 0.9947 ± 0.005, the normalised cell viability [5] was 0.9957 ± 0.0067 and the normalised cell viability [6] was 1.007 ± 0.0058.
